We go through 94 sequences from the supplement of paper PMC3334620.

The full ranking holds about 33,000 sequences; the median of “E-score (-0.5 to 0.5)” is about -0.021, and the highest 2% start at about 0.32. The list comes from a sample in which the highest values are over-represented; it also holds similar and randomly drawn sequences.

This assay has as its target T1, Zap1 (UniProt P47043).
T1 sequence: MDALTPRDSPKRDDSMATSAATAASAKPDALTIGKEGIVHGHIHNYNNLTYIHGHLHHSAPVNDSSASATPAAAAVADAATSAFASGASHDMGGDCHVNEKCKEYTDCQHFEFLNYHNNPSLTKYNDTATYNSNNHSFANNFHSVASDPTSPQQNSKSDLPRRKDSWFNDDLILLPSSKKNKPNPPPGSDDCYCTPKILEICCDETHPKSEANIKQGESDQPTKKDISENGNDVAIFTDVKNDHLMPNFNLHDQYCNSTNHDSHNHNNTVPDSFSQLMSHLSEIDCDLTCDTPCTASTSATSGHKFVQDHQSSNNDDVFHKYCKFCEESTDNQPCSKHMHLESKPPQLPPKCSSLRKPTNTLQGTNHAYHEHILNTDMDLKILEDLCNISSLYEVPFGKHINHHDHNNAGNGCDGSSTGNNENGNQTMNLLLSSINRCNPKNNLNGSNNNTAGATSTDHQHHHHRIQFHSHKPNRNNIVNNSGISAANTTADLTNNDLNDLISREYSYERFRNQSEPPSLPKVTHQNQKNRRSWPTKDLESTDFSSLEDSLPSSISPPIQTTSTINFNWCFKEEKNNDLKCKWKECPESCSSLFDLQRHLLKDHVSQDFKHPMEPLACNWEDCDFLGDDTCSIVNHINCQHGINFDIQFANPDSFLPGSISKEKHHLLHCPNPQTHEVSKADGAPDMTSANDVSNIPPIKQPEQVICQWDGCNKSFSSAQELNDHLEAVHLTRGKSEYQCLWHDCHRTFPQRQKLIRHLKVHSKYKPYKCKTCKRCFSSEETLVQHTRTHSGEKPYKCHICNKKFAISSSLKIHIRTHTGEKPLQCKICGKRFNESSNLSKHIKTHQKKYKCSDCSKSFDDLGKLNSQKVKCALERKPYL
Nature of the assay: PBM E-score (8-mer binding enrichment) (E-score (-0.5 to 0.5)); higher = stronger / more preferred TF binding. Conditions: protein concentration: 200 nM; construct: GST-full length. In outline:
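For each ungapped eight-base word taken together with its reverse complement, the Universal PBM Analysis Suite assigned an E-score. Binding data came from GST-tagged yeast transcription factors, applied at about 100-200 nM, on universal all-10-mer Agilent arrays made double-stranded by primer extension. Fluorescent anti-GST marked bound protein, and scans were normalised with masliner.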
On to AAGCTTGT, for which the “PBM E-score” value was 0.15.

With CGTCACAA, the “PBM E-score” value came out at -0.0229.

Turning to ACCCTGGA, the “PBM E-score” value is 0.161.

As to CGCTATAG, the “PBM E-score” value was -0.238.

As to TCCCTTCA, the “PBM E-score” value was determined as -0.0499.

For the sequence AAGGTTCT, the “PBM E-score” value was found to be 0.327.

Take GAAGACCC: the “PBM E-score” value was 0.236.

In the case of CTTAGACC, the “PBM E-score” value was -0.0476.

In the case of CGTATCCA, the “PBM E-score” value is -0.133.

In the case of AAACCTAA, the “PBM E-score” value is 0.159.

On to AAAGTGTG, for which the “PBM E-score” value turned out to be 0.071.

Take ACCACCCG: the “PBM E-score” value came to 0.184.

For TATACATA, the “PBM E-score” value came out at 0.106.

Regarding ACCTGAGT, the “PBM E-score” value was 0.0343.

As for GGGTACAC, the “PBM E-score” value was 0.141.

CTTCAAAA: the “PBM E-score” value came to 0.0592.

In the case of ATGGTAAA, the “PBM E-score” value turned out to be 0.0888.

On to GCGATGGA, for which the “PBM E-score” value was determined as 0.0884.

Regarding AAAGGGCT, the “PBM E-score” value is 0.00434.

As for CTCTTGCA, the “PBM E-score” value was -0.161.

With CCGCGCGA, the “PBM E-score” value came to 0.124.

As for TTTCAAAA, the “PBM E-score” value was 0.321.

Consider CTACCCCC, for which the “PBM E-score” value is -0.295.

Regarding CAGCTAAA, the “PBM E-score” value came out at 0.0244.

As for GGTAACTA, the “PBM E-score” value was 0.313.

On to CGCAACCG, for which the “PBM E-score” value was 0.281.

For CCCTTTAG, the “PBM E-score” value was 0.127.

Regarding GGGAAACC, the “PBM E-score” value was determined as 0.324.

In the case of ACCCTCTC, the “PBM E-score” value came to 0.121.

On to ACTACCTC, for which the “PBM E-score” value was 0.356.

ATCTATCG: the “PBM E-score” value is -0.167.

With ACTACCCT, the “PBM E-score” value came to 0.445.

As for AACCTATG, the “PBM E-score” value is 0.258.

Consider ACATACCA, for which the “PBM E-score” value was -0.0785.

On to GCGTTATA, for which the “PBM E-score” value is 0.218.

On to GATAACTA, for which the “PBM E-score” value is 0.231.

For ATATCTCC, the “PBM E-score” value was determined as -0.149.

ATTTGCGA: the “PBM E-score” value was 0.0692.

For AAGGGTCA, the “PBM E-score” value turned out to be 0.439.

As for ATTAACAG, the “PBM E-score” value was determined as -0.102.

As to TAGGTTAA, the “PBM E-score” value worked out at 0.319.

Turning to ACACAAGG, the “PBM E-score” value is 0.132.

Take AGGTACCT: the “PBM E-score” value stood at 0.443.

As to GCCCAAAA, the “PBM E-score” value turned out to be 0.179.

In the case of CACTAGAG, the “PBM E-score” value was 0.0544.

CGGGTTAG: the “PBM E-score” value was 0.0706.

Consider TAACTAGA, for which the “PBM E-score” value is 0.227.

With AACTAAGA, the “PBM E-score” value was 0.0908.

As for CGCTGATA, the “PBM E-score” value is -0.172.

Regarding AGGTTGGG, the “PBM E-score” value was 0.232.

In the case of TAGGGTAA, the “PBM E-score” value is 0.396.

Consider ACGTCTAG, for which the “PBM E-score” value was -0.0284.

For AGCGGTTA, the “PBM E-score” value was 0.405.

For the sequence AAGGAGGA, the “PBM E-score” value was determined as -0.291.

In the case of CAAAGGTC, the “PBM E-score” value is 0.314.

With GGGGTACC, the “PBM E-score” value stood at 0.424.

Take AGTTACAC: the “PBM E-score” value came out at 0.0701.

For the sequence ACGATGCG, the “PBM E-score” value worked out at -0.223.

With AACCCCGT, the “PBM E-score” value turned out to be 0.277.

For AACCACTA, the “PBM E-score” value turned out to be 0.369.

Regarding ACCCTGAC, the “PBM E-score” value was found to be 0.335.

Regarding GAAGCCCC, the “PBM E-score” value is -0.272.

On to GTCTTCTA, for which the “PBM E-score” value was -0.0319.

Consider AGGGTTGG, for which the “PBM E-score” value was found to be 0.333.

As for AACGCTTC, the “PBM E-score” value was found to be -0.128.

Consider CAGTGACG, for which the “PBM E-score” value was -0.0109.

With ACAATACC, the “PBM E-score” value was 0.252.

As to AGGTCAGG, the “PBM E-score” value was found to be 0.141.

Regarding TGAACACA, the “PBM E-score” value was 0.0543.

In the case of CACCTTAA, the “PBM E-score” value came to 0.207.

For GGCGTACC, the “PBM E-score” value was found to be 0.0458.

Take ACGTGACC: the “PBM E-score” value was found to be 0.249.

Consider ACTGTTCT, for which the “PBM E-score” value was found to be -0.0178.

For the sequence GGTCACAA, the “PBM E-score” value is 0.393.

For AATGACCG, the “PBM E-score” value was 0.216.

In the case of GACCGCGA, the “PBM E-score” value was 0.259.

With GGGTGACA, the “PBM E-score” value came out at 0.252.

As to CTGGCCCA, the “PBM E-score” value was determined as -0.095.

Regarding CGCGTCGC, the “PBM E-score” value is -0.204.

With TCGGGTCA, the “PBM E-score” value was 0.233.

With ATGCGTTC, the “PBM E-score” value is -0.0993.

As for ACCCTTCG, the “PBM E-score” value amounted to 0.373.

Turning to AGAAACCG, the “PBM E-score” value was found to be 0.0611.

For ACTTCTCT, the “PBM E-score” value is -0.0321.

With AACCCTGT, the “PBM E-score” value is 0.419.

Consider ACCCACAC, for which the “PBM E-score” value was 0.225.

Take ACCCACAG: the “PBM E-score” value is 0.2.

With AGAACCCA, the “PBM E-score” value worked out at 0.19.

For the sequence ACCCTAAT, the “PBM E-score” value was found to be 0.407.

As to CAGAGATC, the “PBM E-score” value was found to be -0.134.

With AGGTAACC, the “PBM E-score” value amounted to 0.441.

For the sequence ATTTTCTA, the “PBM E-score” value amounted to 0.122.

On to GAGAATAA, for which the “PBM E-score” value came out at 0.0442.

Turning to AAGGGGTG, the “PBM E-score” value is 0.167.
